# Assay results from PubChem BioAssay AID488890 (Southern Research Specialized Biocontainment Screening …, 2010).
# Among all 320,000 compounds or so, about 1,300 (0.41%) were called active. Another 3% or so got no clear call; they are omitted. How the calls were made is not given here. Not all results are given here. Results with a measured potency or affinity are listed apart. Peptide text beside a SMILES is read from it. * marks the point of attachment. Boc = CC(C)(C)OC(=O)*; OtBu = CC(C)(C)O*
# Experiment: growth inhibition of non-replicating M. tuberculosis (AID 488890);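 further: plate controls were DMSO cells for no effect and high antibiotic wells for full effect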
# Settings: Mycobacterium tuberculosis non-replicating, at 25 µM, stronger effect = higher value
row,Structure (SMILES),inhibition [%]
1,Cc1ccc(S(=O)(=O)N2CCOCC2)cc1C(=O)OCC(=O)N(Cc1ccccc1)C(C)C,0.48
2,O=C(CNC(=O)c1cccs1)NCC(=O)OCc1ccc(Cl)cc1,15.7
3,CCN(CC)S(=O)(=O)c1ccc(N2CCOCC2)c(NS(=O)(=O)c2ccc(OC)cc2)c1,-8.38
4,CCc1nc(NC(C)C)c2oc3ccccc3c2n1,8.44
5,Cc1nnc(N/N=C\c2ccc(-c3ccccc3[N+](=O)[O-])o2)n1N,63.6
6,Cc1nnc(N/N=C\c2ccc(-c3cccc(C(=O)O)c3)o2)n1N,12.4
7,CCOc1cc2c(cc1OCC)C(c1ccc(F)cc1)NCC2 (centres undefined),19.2
8,CC(CNC(=O)c1ccc(OC2CCN(Cc3ccccn3)CC2)cc1)Oc1cccnc1 (centres undefined),0.447
9,COc1ccc(CNC(=O)CCCc2ccccc2)cc1,1.45
10,COc1ccc(CCNC(=O)CCCc2ccccc2)cc1OC,26.3
11,CN(CC(=O)Nc1ccc(F)c(F)c1)S(=O)(=O)c1cccc2cccnc12,0.37
12,N#Cc1ccc(COC(=O)c2ccccn2)cc1,55.2
13,O=C(COC(=O)c1ccccn1)Nc1c(Cl)cccc1Cl,8.09
14,O=C(OCc1c(Cl)cccc1Cl)c1cccnc1Cl,33.3
15,COC(=O)c1ccc(COC(=O)c2cnccn2)cc1,55.1
16,O=C(OCc1c(Cl)cccc1Cl)c1cnccn1,17.6
17,O=C(OCc1ccc(Cl)c(Cl)c1)c1cnccn1,4.21
18,O=C(COC(=O)c1ccccn1)Nc1ccccc1Cl,3.22
19,COC(=O)c1ccc(OC(=O)c2ccccn2)cc1,42
20,O=C(c1cccs1)N1CCN(C2CCCCC2)CC1,14.6
21,O=C(CSc1nnc(CNC(=O)c2ccccc2F)o1)NCC1CCCO1 (centres undefined),4.55
22,Cc1cc(C)c(C)c(C(=O)COC(=O)CNC(=O)CNC(=O)c2ccco2)c1C,6.12
23,CN(C)/C=N/c1cc(=O)[nH]c(=O)n1CC1CC1,-0.07

row,Structure (SMILES),inhibition [%]
1,CN1CCN(C(=O)COc2ccc3ccccc3c2Br)CC1,37.4
2,O=C(COc1ccc2ccccc2c1Br)N1CCCCC1,76.2
3,O=C(Oc1c(Br)cc(Br)c2cccnc12)N1CCCCC1,43.3
4,O=C(Oc1c(Cl)cc(Cl)c2cccnc12)N1CCCCC1,22.4
5,O=C(COc1ccccc1F)Nc1c2c(nn1-c1ccccc1)CS(=O)(=O)C2,16.8
6,Cc1ccc(OCC(O)Cn2c(N3CCOCC3)nc3c2c(=O)[nH]c(=O)n3C)cc1 (centres undefined),14.4
7,COc1cccc(/C=N/N2CCN(c3ccccc3OC)CC2)c1,2.17
8,CCCCC[C@@H]1C=C(C(=O)O)[C@H](c2ccc3c(c2)OCO3)N1S(=O)(=O)c1ccc(C)cc1,27.2
9,COC(=O)C1ON2OC(C(=O)OC)C(C(=O)OC)C2C1CC(C)=O (centres undefined),-1.62
10,Cc1ccc(-c2nnc(C)c(N3CCOCC3)n2)cc1,7.79
11,Cc1ccc(-c2nnc(C)c(N3CC(C)OC(C)C3)n2)cc1 (centres undefined),2.5
12,CCOC(=O)C1=C(N)OC2=C(C(=O)CC(C)(C)C2)C1c1ccc(C)s1 (centres undefined),64.3
13,O=C(COC(=O)c1cccnc1Cl)NCCCc1ccccc1,27.7
14,COc1ncccc1-c1nnn(-c2ccccc2Br)n1,3.8
15,CCOC(=O)COc1ccc2c(c1)c(C(C)=O)c(C)n2-c1ccccc1,19.1
16,C#CCOc1ccc2c(c1)c(C(C)=O)c(C)n2Cc1ccccc1,-5.53
17,O=C(COc1ccc(F)cc1Br)NCc1ccccn1,28.1
18,COc1ccc(S(=O)(=O)NCc2ccncc2)cc1NC(=O)c1ccc(Cl)cc1,5.22
19,Cc1oc2c(c(=O)c1C)C(=O)CC(c1ccccc1)C2 (centres undefined),-6.93
20,Cc1c(C(=O)O)[nH]c2c1C(=O)CC(c1ccccc1)C2 (centres undefined),4.15
21,Cc1cc(Cl)ccc1N1C(=O)CC(NNC(=O)c2cccnc2)C1=O (centres undefined),5.86
22,CCS(=O)(=O)N1CCC(NC(=O)C2CCCCC2)CC1,-9.82
23,CCOC(=O)c1csc(NC(C)=O)n1,-1.23

row,Structure (SMILES),inhibition [%]
1,CCOC(=O)c1csc(NC(=O)COc2ccc(Cl)cc2Cl)n1,80.3
2,CC(C)NC(=O)NNC(=O)c1cc(COc2cc(Cl)cc(Cl)c2)on1,31.8
3,CCOC(=O)c1csc(N)n1,-4.96
4,CC(=O)c1csc(COc2ccccc2)n1,-0.92
5,CCOC(=O)c1csc(-c2ccc(OC)c(OC)c2)n1,32.3
6,Cc1onc(-c2ccccc2)c1-c1csc(COc2ccccc2)n1,33.1
7,CCC(=O)NNC(=O)c1cc(COc2cc(Cl)cc(Cl)c2)on1,40
8,COc1ccc(OC)c(Nc2nc(N)nc(CSc3nnc(N)s3)n2)c1,-6.45
9,N#CC1(NC(=O)CSc2nnc(-c3ccccc3F)n2N)CCCCC1,-6.24
10,O=C(CCN1C(=O)C2CC=CCC2C1=O)NC1CCCCC1 (centres undefined),-1.44
11,COc1ccc(-c2cn(-c3ccc(Cl)cc3)c3[n+]2CCCCC3)cc1,10.6
12,O=C(c1ccc(N2CC3CC(C2)c2cccc(=O)n2C3)c([N+](=O)[O-])c1)N1CCCC1 (centres undefined),-6.65
13,O=C(C1=NN[C@@H]2C(=O)N(Cc3ccccc3)C(=O)[C@H]12)c1ccc(F)cc1,5.43
14,N#CCP(=S)(c1ccccc1)c1ccccc1,24.1
15,CCCNC(=O)C(Cc1ccccc1)NC(=O)c1ccc(-c2ccccc2)cc1 (centres undefined),4
16,COc1ccc(CN(CC2CCC(C(=O)O)CC2)C(=S)Nc2cc(Cl)ccc2OC)cc1 (centres undefined),2.05
17,CC(NC(=O)C(CC(=O)OC(C)(C)C)NC(=O)OC(C)(C)C)C(N)=O (centres undefined) (Boc-Asp(OtBu)-Ala-NH2; configuration not given here),-0.24
18,Nc1nonc1-c1noc(COc2ccccc2Cl)n1,5.72
19,CCOC(=O)c1csc(NC(=O)c2ccc(OCC)cc2)n1,19.8
20,CC(=O)c1csc(COc2ccc(Cl)cc2)n1,38.9
21,CCOC(=O)c1ccccc1-c1csc(N)n1,6.53
22,Cc1onc(C(=O)NN)c1-c1csc(COc2ccc(Cl)cc2)n1,13.2
23,Cc1onc(-c2ccc(Cl)cc2Cl)c1-c1csc(COc2ccccc2)n1,-7.56

row,Structure (SMILES),inhibition [%]
1,CCn1cc(C(=O)NCC2CCCO2)c(=O)c2cc(S(=O)(=O)N3CCCCCC3)ccc21 (centres undefined),4.04
2,COc1ccccc1C(=O)Nc1c2c(nn1-c1cccc(C)c1C)CS(=O)(=O)C2,2.28
3,CC(C)c1ccc(NC2CCCN(C(=O)c3ccc(Cn4cnnn4)cc3)C2)cc1 (centres undefined),10.9
4,CS(=O)(=O)N1CCCC(C(=O)Nc2ccc(F)c(F)c2)C1 (centres undefined),-12.2
5,Nn1c(SCC(=O)Nc2ccc3c(c2)OCCO3)nncc1=O,-11.2
6,NC(=O)c1ccccc1N/C=C/C(=O)c1ccco1,-0.65
7,CCOc1ccccc1N/C=C/C(=O)C(C)(C)C,0.25
8,Cc1ccc(N/C=C/C(=O)C(C)(C)C)c(O)c1,6.34
9,Cc1ccc(N/C=C/C(=O)c2ccco2)c(O)c1,12.5
10,C=C(C)COc1ccc(-c2[nH]ncc2Oc2ccc(OC)cc2)c(O)c1,-5.21
11,COc1ccc(C(c2c(N)[nH]c(=S)[nH]c2=O)c2c(N)[nH]c(=S)[nH]c2=O)cc1,-18.4
12,COc1ccc(-c2nc(CCl)cs2)cc1,7.52
13,COc1ccc(-c2csc(-c3ccc(O)cc3)n2)cc1,40
14,O=C(CSc1c2c(nc3cc(Cl)ccc13)CCCC2)NCCCN1CCOCC1,50
15,Cc1[nH]c(=S)c(C#N)c2c1CCCC2,16.1
16,COc1ccc(CNc2nc3nc(C)c(Cl)c(=O)n3[nH]2)cc1,28.1
17,CC(OC(=O)c1cc(S(=O)(=O)N2CCOCC2)ccc1Br)C(=O)N1CCOCC1 (centres undefined),6.34
18,CCC1Oc2ccccc2N(CC(=O)NCCCN2CCCCC2CC)C1=O (centres undefined),1.4
19,CCOC(=O)c1ccccc1NC1OC(=O)c2ccccc21 (centres undefined),-8.12
20,CC(=O)Nc1ccc(NC2=CC(=O)c3ccccc3C2=O)cc1,-2.89
21,CCOC(=O)c1ccc(NC2c3ccccc3C(=O)N2c2ccccn2)cc1 (centres undefined),-6.64
22,CCOC(=O)c1ccc(NC(=O)C(C)N2C(=O)c3ccccc3C2=O)cc1 (centres undefined),-8.22
23,NS(=O)(=O)c1ccc(NC2=CC(=O)C(=O)c3ccccc32)cc1,36.2

row,Structure (SMILES),inhibition [%]
1,O=C1C=C(Nc2ccccc2)C(=O)c2ccccc21,56.9
2,CCOC(=O)c1c(C)[nH]c(C(=O)COC(=O)Cn2cc(C(F)(F)F)ccc2=O)c1C,2.63
3,CCCc1nnc(NC(=O)CCC(=O)Nc2ccc(F)cc2)s1,-5.14
4,CCN(C(=O)c1ccc(Cl)c(S(=O)(=O)Nc2c(C)n(C)n(-c3ccccc3)c2=O)c1)c1ccccc1,5.47
5,CCN(CC)C(=O)Cn1cc(C(=O)C(=O)N2CCCc3ccccc32)c2ccccc21,16.8
6,Cc1cc(/C=C2\NC(=O)NC2=O)c(C)n1-c1cccnc1,-6.79
7,S=C(Nc1ccccc1)N1CCC(Cc2ccccc2)CC1,5.68
8,O=C(N/N=C/c1cc(Br)ccc1O)c1cccc(N2CCCC2=O)c1,54.7
9,COc1ccc(O)c(/C=N/NC(=O)c2cccc(N3CCCC3=O)c2)c1,5.55
10,CCC1(CC)C(=O)N(C)C(=O)NC1=NC,-9.72
11,O=C(N/N=C/c1ccccc1[N+](=O)[O-])c1cccs1,55.4
12,O=C(N/N=C\c1cc2c(cc1[N+](=O)[O-])OCO2)c1cccs1,16.5
13,O=[N+]([O-])c1cccc(C=Nc2cccc3ccccc23)c1O,55.1
14,CN(C)/N=C/c1cc([N+](=O)[O-])ccc1O,-5.98
15,O=[N+]([O-])c1ccc(O)c(/C=N\N=C2c3ccccc3-c3ccccc32)c1,72.8
16,O=[N+]([O-])c1cccc(/C=N\N=C2c3ccccc3-c3ccccc32)c1O,22
17,c1ccc(CN2CCNCC2)nc1,-22.1
18,CCOc1ncccc1C(=O)OCC(=O)N1CCN(S(=O)(=O)c2ccccc2)CC1,-4.22
19,CCOc1ccc(/C=N/OCC(=O)NCc2ccc3c(c2)OCO3)cc1OC,13
20,CCNC(=O)CSc1nnc(-c2cccs2)o1,61.4
21,Cc1ccc(S(=O)(=O)Nc2cccc3ncccc23)cc1,15.3
22,Cc1ccc(S(=O)(=O)Nc2ccnc3ccccc23)cc1,-9.89
